From ChEMBL document CHEMBL1961873, “Compounds: GSK PKIS; Assays: Nanosyn kinase panel” (2012) come the findings set out here.

Assay [1] deals with Protein kinase C gamma type (Homo sapiens) (UniProt P05129). The note with it: at 1 µM.
The target of assay [2] is T1, Protein kinase C iota type (Homo sapiens) (UniProt P41743).
T1 sequence (whole entry): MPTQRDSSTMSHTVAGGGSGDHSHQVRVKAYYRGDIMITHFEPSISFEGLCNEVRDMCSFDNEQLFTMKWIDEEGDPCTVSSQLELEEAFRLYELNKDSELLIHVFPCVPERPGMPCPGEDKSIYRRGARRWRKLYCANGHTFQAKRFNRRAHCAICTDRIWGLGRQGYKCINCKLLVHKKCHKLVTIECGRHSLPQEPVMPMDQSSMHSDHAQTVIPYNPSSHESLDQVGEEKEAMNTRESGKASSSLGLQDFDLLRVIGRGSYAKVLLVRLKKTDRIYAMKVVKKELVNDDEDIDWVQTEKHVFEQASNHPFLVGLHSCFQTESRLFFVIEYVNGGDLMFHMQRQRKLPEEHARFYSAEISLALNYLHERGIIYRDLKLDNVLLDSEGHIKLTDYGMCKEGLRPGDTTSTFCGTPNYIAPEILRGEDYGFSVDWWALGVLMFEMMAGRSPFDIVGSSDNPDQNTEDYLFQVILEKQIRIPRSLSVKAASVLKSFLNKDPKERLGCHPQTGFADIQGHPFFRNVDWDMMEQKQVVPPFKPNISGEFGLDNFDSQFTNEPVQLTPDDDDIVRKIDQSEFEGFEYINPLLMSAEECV
The note with it: at 0.1 µM.

For assay [3], the target named is T1, Protein kinase C iota type (Homo sapiens). The note with it: at 1 µM.
Assay [4] has as its target Protein kinase C theta type (Homo sapiens) (UniProt Q04759). The note with it: at 0.1 µM.
For assay [5] the target is unchanged. As to conditions: at 1 µM.
The target of assay [6] is Protein kinase C beta type (Homo sapiens) (UniProt P05771). The note with it: at 0.1 µM.
Chain of Protein kinase C beta type (Homo sapiens) (P05771 2-671 limits assumed): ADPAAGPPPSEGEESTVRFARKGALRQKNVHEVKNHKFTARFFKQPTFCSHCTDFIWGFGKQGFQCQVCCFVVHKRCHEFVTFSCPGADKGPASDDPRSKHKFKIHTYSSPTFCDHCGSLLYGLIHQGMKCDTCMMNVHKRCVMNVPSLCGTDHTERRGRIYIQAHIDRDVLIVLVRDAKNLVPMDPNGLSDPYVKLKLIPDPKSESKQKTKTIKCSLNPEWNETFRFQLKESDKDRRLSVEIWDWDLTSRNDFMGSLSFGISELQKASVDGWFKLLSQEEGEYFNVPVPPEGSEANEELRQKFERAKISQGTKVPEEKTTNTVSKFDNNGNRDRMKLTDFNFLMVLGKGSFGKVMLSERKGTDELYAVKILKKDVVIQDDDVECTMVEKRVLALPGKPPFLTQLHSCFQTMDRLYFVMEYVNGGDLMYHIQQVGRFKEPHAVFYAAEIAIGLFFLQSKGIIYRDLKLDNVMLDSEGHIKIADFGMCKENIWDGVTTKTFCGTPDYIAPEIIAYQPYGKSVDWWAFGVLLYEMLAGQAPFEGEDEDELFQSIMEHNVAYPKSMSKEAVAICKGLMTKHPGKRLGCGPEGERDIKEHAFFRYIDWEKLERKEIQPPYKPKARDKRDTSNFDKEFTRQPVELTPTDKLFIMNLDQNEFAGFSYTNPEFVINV
Assay [7] has the same target. The note with it: at 1 µM.
The target of assay [8] is T2, Serine/threonine-protein kinase D1 (Homo sapiens) (UniProt Q15139).
T2 sequence (whole entry): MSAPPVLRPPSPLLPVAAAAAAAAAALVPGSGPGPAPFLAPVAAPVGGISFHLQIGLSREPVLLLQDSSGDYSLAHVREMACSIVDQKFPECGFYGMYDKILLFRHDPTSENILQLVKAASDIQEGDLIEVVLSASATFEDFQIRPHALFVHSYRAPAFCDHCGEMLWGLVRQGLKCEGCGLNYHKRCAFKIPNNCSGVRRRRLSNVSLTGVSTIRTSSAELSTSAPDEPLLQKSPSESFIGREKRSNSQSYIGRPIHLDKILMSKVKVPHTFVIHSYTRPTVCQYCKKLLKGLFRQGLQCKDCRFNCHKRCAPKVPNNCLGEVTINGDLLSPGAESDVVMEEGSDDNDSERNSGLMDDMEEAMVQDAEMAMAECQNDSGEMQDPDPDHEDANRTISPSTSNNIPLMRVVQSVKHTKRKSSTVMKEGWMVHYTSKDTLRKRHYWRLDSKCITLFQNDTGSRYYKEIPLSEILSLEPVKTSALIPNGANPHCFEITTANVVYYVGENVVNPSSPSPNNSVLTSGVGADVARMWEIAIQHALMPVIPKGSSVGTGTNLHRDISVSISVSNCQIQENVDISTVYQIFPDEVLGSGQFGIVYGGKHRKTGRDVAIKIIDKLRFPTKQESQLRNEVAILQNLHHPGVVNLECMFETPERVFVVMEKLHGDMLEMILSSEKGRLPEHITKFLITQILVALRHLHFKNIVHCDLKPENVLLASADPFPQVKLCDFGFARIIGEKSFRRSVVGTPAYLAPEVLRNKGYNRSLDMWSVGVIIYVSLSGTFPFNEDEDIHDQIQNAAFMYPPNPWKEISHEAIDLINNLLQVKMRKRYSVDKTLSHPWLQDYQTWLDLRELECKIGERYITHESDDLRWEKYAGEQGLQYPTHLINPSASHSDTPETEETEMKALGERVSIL
The note with it: at 0.1 µM.

In assay [9] the target is T2, Serine/threonine-protein kinase D1 (Homo sapiens). As to conditions: at 1 µM.
Assay [10] has as its target T3, Serine/threonine-protein kinase D2 (Homo sapiens) (UniProt Q9BZL6).
T3 sequence (whole entry): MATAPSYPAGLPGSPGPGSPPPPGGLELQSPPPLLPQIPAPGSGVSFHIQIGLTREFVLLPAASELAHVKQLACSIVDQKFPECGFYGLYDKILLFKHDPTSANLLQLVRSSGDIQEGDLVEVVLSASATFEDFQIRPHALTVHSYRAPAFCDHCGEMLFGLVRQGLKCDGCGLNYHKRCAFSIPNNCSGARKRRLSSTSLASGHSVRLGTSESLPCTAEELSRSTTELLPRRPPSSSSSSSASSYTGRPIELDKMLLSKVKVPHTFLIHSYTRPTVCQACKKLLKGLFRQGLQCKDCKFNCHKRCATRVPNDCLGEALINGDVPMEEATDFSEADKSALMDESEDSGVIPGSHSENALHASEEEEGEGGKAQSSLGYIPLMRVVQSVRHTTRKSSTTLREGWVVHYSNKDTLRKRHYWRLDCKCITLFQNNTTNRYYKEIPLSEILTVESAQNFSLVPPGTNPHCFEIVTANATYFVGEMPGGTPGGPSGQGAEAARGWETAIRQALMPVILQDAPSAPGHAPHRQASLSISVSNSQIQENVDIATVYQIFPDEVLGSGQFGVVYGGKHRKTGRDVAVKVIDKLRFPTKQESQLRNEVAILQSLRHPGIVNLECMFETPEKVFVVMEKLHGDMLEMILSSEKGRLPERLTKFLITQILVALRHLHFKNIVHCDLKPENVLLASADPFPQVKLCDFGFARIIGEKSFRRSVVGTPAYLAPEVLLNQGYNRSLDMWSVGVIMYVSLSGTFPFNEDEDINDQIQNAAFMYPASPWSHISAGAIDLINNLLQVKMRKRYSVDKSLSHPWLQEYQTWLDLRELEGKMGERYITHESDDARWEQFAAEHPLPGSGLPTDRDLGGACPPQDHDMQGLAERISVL
As to conditions: at 0.1 µM.

Assay [11] has as its target T3, Serine/threonine-protein kinase D2 (Homo sapiens). The note with it: at 1 µM.
Assay [12] has as its target T4, Serine/threonine-protein kinase D3 (Homo sapiens) (UniProt O94806).
T4 sequence (whole entry): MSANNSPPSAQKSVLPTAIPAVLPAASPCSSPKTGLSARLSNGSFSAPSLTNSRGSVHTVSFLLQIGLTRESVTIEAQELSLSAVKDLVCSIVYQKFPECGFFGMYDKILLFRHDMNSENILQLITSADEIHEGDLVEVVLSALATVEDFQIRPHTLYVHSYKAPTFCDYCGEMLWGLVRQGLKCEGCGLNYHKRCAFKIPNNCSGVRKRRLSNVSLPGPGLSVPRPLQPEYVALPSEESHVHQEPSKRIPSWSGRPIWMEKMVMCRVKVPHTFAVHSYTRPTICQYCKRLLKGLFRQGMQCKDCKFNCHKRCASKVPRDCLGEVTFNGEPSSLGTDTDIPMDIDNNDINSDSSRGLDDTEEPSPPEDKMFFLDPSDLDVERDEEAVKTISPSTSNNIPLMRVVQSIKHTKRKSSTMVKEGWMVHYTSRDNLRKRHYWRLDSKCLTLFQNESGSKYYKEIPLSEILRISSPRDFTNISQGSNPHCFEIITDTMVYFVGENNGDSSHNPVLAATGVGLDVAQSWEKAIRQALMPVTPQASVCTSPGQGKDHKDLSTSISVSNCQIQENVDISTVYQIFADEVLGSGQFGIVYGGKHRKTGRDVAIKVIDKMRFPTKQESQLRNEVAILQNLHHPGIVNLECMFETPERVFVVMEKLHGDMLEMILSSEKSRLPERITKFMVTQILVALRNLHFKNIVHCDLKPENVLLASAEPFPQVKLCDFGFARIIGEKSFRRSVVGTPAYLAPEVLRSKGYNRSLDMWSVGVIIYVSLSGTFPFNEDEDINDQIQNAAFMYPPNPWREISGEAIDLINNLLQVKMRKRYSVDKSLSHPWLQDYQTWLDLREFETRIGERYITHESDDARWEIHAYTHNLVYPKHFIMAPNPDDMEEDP
The note with it: at 0.1 µM.

Assay [13] deals with T4, Serine/threonine-protein kinase D3 (Homo sapiens). As to conditions: at 1 µM.
For assay [14], the target named is T5, cGMP-dependent protein kinase 1 (Homo sapiens) (UniProt Q13976).
T5 sequence (whole entry): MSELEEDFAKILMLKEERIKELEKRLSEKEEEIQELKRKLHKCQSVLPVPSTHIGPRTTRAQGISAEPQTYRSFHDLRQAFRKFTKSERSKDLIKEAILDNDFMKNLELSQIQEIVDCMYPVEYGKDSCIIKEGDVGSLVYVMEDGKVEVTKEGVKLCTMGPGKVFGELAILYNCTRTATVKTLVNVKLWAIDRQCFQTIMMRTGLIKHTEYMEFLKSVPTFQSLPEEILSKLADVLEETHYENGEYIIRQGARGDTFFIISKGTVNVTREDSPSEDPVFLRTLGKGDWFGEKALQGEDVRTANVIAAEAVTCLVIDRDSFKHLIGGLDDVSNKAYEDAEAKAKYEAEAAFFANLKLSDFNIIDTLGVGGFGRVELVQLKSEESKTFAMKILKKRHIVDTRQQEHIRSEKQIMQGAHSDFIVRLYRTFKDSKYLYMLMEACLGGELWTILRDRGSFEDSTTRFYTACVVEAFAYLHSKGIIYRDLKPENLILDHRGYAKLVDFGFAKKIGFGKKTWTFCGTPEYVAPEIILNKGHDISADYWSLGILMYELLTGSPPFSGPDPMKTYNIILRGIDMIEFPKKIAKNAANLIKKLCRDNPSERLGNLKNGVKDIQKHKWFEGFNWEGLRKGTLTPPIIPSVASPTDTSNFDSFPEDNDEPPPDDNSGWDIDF
As to conditions: at 0.1 µM.

The target of assay [15] is T5, cGMP-dependent protein kinase 1 (Homo sapiens). As to conditions: at 1 µM.
In assay [16] the target is T6, cGMP-dependent protein kinase 2 (Homo sapiens) (UniProt Q13237).
T6 sequence (whole entry): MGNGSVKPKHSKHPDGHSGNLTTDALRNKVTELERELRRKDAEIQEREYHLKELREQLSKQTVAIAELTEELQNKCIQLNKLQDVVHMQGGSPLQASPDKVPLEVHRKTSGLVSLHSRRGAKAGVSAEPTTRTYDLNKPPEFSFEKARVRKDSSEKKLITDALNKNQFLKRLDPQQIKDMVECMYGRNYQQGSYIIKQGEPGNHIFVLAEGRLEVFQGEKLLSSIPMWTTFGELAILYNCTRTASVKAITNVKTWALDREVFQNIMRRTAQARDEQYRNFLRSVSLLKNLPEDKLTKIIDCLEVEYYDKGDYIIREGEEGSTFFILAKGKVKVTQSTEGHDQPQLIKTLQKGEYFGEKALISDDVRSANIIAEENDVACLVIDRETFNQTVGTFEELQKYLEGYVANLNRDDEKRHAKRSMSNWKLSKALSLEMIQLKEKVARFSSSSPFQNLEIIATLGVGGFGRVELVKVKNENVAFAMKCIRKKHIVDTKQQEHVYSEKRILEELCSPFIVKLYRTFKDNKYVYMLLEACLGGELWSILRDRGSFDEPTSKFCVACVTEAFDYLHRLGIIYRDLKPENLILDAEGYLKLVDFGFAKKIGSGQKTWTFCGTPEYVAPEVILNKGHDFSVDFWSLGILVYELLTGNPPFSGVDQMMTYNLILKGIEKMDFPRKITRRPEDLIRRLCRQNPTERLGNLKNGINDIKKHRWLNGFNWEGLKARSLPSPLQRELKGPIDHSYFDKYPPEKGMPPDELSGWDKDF
The note with it: at 0.1 µM.

Assay [17] concerns the target T6, cGMP-dependent protein kinase 2 (Homo sapiens). The note with it: at 1 µM.
The target in assay [18] is T7, cAMP-dependent protein kinase catalytic subunit PRKX (Homo sapiens) (UniProt P51817).
T7 sequence (whole entry): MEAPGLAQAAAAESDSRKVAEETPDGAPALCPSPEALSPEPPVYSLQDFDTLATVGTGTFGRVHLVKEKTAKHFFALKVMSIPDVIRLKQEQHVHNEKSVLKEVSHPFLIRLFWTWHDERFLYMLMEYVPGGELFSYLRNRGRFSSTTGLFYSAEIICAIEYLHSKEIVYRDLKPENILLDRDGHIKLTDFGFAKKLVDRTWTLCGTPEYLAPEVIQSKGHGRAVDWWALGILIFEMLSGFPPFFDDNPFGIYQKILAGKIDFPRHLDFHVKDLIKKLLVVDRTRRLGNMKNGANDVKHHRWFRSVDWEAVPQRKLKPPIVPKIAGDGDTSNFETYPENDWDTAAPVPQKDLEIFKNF
As to conditions: at 0.1 µM.

Assay [19] addresses T7, cAMP-dependent protein kinase catalytic subunit PRKX (Homo sapiens). The note with it: at 1 µM.
The target in assay [20] is Rho-associated protein kinase 1 (Homo sapiens) (UniProt Q13464). The note with it: at 0.1 µM.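 Also: values are mean percent inhibition of ROCK1.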
Chain of Rho-associated protein kinase 1 (Homo sapiens) (Q13464 2-1354 limits assumed): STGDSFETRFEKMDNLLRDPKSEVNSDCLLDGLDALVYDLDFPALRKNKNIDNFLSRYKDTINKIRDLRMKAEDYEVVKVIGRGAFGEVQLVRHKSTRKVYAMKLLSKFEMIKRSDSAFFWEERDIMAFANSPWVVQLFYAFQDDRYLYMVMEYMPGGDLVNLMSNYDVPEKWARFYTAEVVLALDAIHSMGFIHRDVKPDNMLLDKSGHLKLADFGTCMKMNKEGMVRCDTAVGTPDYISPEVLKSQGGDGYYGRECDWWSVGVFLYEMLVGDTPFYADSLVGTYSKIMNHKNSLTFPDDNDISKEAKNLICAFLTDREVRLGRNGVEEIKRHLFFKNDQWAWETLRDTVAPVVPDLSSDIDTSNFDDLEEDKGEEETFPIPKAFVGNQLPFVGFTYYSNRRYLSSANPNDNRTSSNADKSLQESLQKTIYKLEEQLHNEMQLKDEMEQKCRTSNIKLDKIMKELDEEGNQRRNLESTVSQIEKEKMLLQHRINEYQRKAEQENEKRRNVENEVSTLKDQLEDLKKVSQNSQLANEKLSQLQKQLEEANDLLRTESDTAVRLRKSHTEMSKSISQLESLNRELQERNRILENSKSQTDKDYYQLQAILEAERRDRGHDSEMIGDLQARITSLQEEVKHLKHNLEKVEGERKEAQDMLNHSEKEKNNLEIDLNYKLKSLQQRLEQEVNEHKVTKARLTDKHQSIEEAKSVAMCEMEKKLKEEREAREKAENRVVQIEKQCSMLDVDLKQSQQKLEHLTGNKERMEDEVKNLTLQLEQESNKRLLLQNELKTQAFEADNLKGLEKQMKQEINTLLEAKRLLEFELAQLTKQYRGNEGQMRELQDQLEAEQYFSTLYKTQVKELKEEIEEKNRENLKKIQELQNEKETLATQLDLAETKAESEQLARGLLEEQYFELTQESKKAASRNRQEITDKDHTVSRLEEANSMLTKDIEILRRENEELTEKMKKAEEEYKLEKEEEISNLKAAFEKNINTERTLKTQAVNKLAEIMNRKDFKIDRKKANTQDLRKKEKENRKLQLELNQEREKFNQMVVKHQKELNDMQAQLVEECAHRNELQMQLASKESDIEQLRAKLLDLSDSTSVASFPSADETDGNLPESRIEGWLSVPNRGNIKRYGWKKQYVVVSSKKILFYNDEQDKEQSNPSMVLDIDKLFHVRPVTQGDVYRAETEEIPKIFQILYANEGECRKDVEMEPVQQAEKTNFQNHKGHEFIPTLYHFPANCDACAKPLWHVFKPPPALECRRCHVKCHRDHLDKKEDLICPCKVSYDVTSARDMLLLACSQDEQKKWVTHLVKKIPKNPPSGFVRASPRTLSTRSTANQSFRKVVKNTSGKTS

Chain of Protein kinase C theta type (Homo sapiens) (Q04759 whole entry, looked up): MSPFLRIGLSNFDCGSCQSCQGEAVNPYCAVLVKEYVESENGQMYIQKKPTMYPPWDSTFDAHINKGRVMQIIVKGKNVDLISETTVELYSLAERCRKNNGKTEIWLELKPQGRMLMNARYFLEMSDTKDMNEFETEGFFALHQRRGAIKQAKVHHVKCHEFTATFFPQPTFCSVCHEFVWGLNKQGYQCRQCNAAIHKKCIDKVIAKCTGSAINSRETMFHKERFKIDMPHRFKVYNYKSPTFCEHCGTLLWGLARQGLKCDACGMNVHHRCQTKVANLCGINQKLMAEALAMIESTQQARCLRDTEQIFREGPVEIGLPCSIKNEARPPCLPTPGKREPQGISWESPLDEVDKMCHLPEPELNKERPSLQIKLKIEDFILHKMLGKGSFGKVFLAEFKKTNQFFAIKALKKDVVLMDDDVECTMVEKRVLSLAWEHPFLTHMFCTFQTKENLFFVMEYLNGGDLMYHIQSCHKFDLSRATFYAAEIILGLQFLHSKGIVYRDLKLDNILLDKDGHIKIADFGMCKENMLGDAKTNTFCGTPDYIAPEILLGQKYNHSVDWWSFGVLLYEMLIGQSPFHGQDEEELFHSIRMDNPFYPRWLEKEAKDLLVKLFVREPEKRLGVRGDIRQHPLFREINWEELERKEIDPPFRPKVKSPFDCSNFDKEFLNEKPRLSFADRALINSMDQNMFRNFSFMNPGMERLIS

A word on the inhibition: it is the drop in the measured response relative to a control, in per cent. With `COc1ccc(-c2oc3ncnc(N)c3c2-c2ccc(NC(=O)Nc3cc(C(F)(F)F)ccc3F)cc2)cc1`, the inhibition in assay [1] is 6.08%; in assay [2], 3.51%; in [3] it was 0.63%; in assay [4], 3.51%; in assay [5], 5.06%; in assay [6] it was 1.71%. Moreover, the inhibition in assay [7] worked out at 4.49%; in assay [8], 2.73%; in assay [9], 3.09%; in assay [10], 3.37%; in assay [11] it was 3.15%; in assay [12] it was 3.02%. For the same molecule, the inhibition amounted to 2.96% in [13]; 4.53% in [14]; 3.73% in assay [15]; 3.35% in [16]; 5.54% in [17]; 4.23% in assay [18]. The figures for the inhibition in assay [19] and in assay [20] were 3.47% and 2.21%, respectively.
Take `COc1ccc(-c2cc3c(N)ncnc3o2)cc1`: the inhibition in assay [1] was 8.58%; in [2] it was -0.83%; in [3] it was -1.03%; in [4], -1.21%; in assay [5], -1.64%; in assay [6], 0.45%. For the same molecule, the inhibition in [7] was 1.65%; in [8] it was -1%; in [9] it was -1.28%; in assay [10] it was -0.34%; in assay [11], -0.42%; in [12], -1.77%. In addition, the inhibition in assay [13] is -1.37%; in [14], -0.46%; in [15], 0.25%; in assay [16] it was -1.2%; in assay [17], 1.5%; in assay [18], 0.58%. The inhibition was 0.29% in assay [19] and -0.42% in [20].
